Results as given in PubChem BioAssay AID1159580 (chemical genetic matrix, 2015).
Hit rate of the full screen: of about 5,500 compounds, about 2,000 (36%) were called active. Inconclusive results (about 18%) are left out. No stated cut-off is given here; in the data, active means normalized growth mostly below about 0.91 (no sharp cut-off); inconclusive means no clear call, values can overlap the other calls; inactive means mostly above about 0.92. The list shows a part of the results.

Experiment: chemical genetic growth profiling, strain panel (AID 1159580);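 further: tested at 20 µM; growth read once vehicle control cultures reached saturation at 30 °C; 1 = growth at the plate median or of vehicle wells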
Settings: growth OD
[1] = S. cerevisiae deletion strains, locus YAL013W, strain DEP1, stronger effect = lower value
[2] = S. cerevisiae deletion strains, locus YBR229C, strain ROT2, stronger effect = lower value
[3] = S. cerevisiae deletion strains, locus YDL101C, strain DUN1, stronger effect = lower value
[4] = S. cerevisiae deletion strains, locus YDR150W, strain NUM1, stronger effect = lower value
[5] = S. cerevisiae deletion strains, locus YEL061C, strain CIN8, stronger effect = lower value
[6] = S. cerevisiae deletion strains, locus YGR078C, strain PAC10, stronger effect = lower value
[7] = S. cerevisiae deletion strains, locus YHR030C, strain SLT2, stronger effect = lower value
[8] = S. cerevisiae deletion strains, locus YHR087W, strain rtc3, stronger effect = lower value
[9] = S. cerevisiae deletion strains, locus YJL187C, strain SWE1, stronger effect = lower value
[10] = S. cerevisiae deletion strains, locus YJR043C, strain POL32, stronger effect = lower value
[11] = S. cerevisiae deletion strains, locus YJR075W, strain HOC1, stronger effect = lower value
[12] = S. cerevisiae deletion strains, locus YKL190W, strain CNB1, stronger effect = lower value
[13] = S. cerevisiae deletion strains, locus YLR039C, strain RIC1, stronger effect = lower value
[14] = S. cerevisiae deletion strains, locus YLR058C, strain SHM2 (second series), stronger effect = lower value
[15] = S. cerevisiae deletion strains, locus YLR085C, strain ARP6, stronger effect = lower value
[16] = S. cerevisiae deletion strains, locus YLR262C, strain YPT6, stronger effect = lower value
[17] = S. cerevisiae deletion strains, locus YML094W, strain GIM5, stronger effect = lower value
[18] = S. cerevisiae deletion strains, locus YMR219W, strain ESC1, stronger effect = lower value
[19] = S. cerevisiae deletion strains, locus YMR263W, strain SAP30, stronger effect = lower value
[20] = S. cerevisiae deletion strains, locus YMR307W, strain GAS1, stronger effect = lower value
[21] = S. cerevisiae deletion strains, locus YNL153C, strain GIM3, stronger effect = lower value
[22] = S. cerevisiae deletion strains, locus YNL298W, strain CLA4 (second series), stronger effect = lower value
[23] = S. cerevisiae deletion strains, locus YNL322C, strain KRE1, stronger effect = lower value
[24] = S. cerevisiae deletion strains, locus YNR030W, strain Alg12, stronger effect = lower value
[25] = S. cerevisiae deletion strains, locus YPL055C, strain LGE1, stronger effect = lower value
[26] = S. cerevisiae deletion strains, locus YPL241C, strain CIN2, stronger effect = lower value
[27] = S. cerevisiae deletion strains, locus YPR135W, strain CTF4, stronger effect = lower value
[28] = S. cerevisiae strains, strain wild type, stronger effect = lower value
[29] = S. cerevisiae deletion strains, locus YAL040C, strain CLN3, stronger effect = lower value
[30] = S. cerevisiae deletion strains, locus YDR363W, strain ESC2, stronger effect = lower value
[31] = S. cerevisiae deletion strains, locus YER002W, strain NOP16, stronger effect = lower value
[32] = S. cerevisiae deletion strains, locus YNL175C, strain NOP13, stronger effect = lower value
[33] = S. cerevisiae deletion strains, locus YNL197C, strain WHI3, stronger effect = lower value
[34] = S. cerevisiae deletion strains, locus YNL224C, strain SQS1, stronger effect = lower value
[35] = S. cerevisiae deletion strains, locus YOR083W, strain WHI5 (second series), stronger effect = lower value
[36] = S. cerevisiae deletion strains, locus YNL128W, strain TEP1, stronger effect = lower value
[37] = S. cerevisiae deletion strains, locus YOL006C, strain TOP1, stronger effect = lower value

Measured: normalized growth

CN(C(=O)Nc1ccccc1)n1cnc2ccccc2c1=O
inactive: [1] 0.999 | [2] 1.03 | [3] 1 | S. cerevisiae deletion strains, locus YDL134C, strain PPH21, stronger effect = lower value 1.03 | [4] 0.917 | [5] 1.02 | [6] 1.01 | [7] 1.01 | [8] 0.994 | [9] 1.01 | [10] 0.998 | [11] 1.04 | [12] 1.01 | [13] 1 | [14] 1.02 | [15] 1.04 | [16] 1.01 | [17] 1.03 | [18] 1.01 | [19] 0.994 | [20] 0.98 | [21] 1.01 | [22] 1 | [23] 1.01 | [24] 1.01 | [25] 1.05 | [26] 1.02 | [27] 1 | [28] 1.01

CCCCCCC(C)(C)c1ccc([C@@H]2C[C@H](O)CC[C@H]2CCCO)c(O)c1
inactive: [1] 1.01 | [29] 0.993 | [4] 0.986 | [30] 1.02 | [31] 0.977 | [20] 1.01 | [32] 0.915 | [33] 0.944 | [34] 0.922 | [23] 1.01 | [35] 0.897 | [25] 0.998
active: [21] 0.716

CCCCCN(CCCCC)C(=O)C(CCC(=O)O)NC(=O)c1ccc(Cl)c(Cl)c1 (configuration not stated)
inactive: [1] 1.01 | [29] 1 | S. cerevisiae deletion strains, locus YCL061C, strain MRC1 (second series), stronger effect = lower value 1 | [4] 0.993 | [30] 1.03 | [31] 0.991 | [7] 0.993 | S. cerevisiae deletion strains, locus YHR079C, strain IRE1, stronger effect = lower value 0.986 | S. cerevisiae deletion strains, locus YJL095W, strain BCK1, stronger effect = lower value 1.01 | S. cerevisiae deletion strains, locus YJR066W, strain TOR1, stronger effect = lower value 0.97 | [11] 1.02 | S. cerevisiae deletion strains, locus YLR113W, strain HOG1, stronger effect = lower value 0.952 | [20] 0.992 | [36] 0.963 | [32] 0.995 | S. cerevisiae deletion strains, locus YNL183C, strain NPR1, stronger effect = lower value 0.949 | [33] 0.986 | [34] 0.985 | [35] 0.95 | S. cerevisiae deletion strains, locus YOR231W, strain MKK1, stronger effect = lower value 0.983 | [25] 0.983 | S. cerevisiae deletion strains, locus YPL256C, strain CLN2, stronger effect = lower value 0.987

COC(=O)c1cc([N+](=O)[O-])ccc1N1CCOCC1
inactive: [1] 1.01 | [2] 1 | [3] 1.01 | [4] 0.98 | [5] 1.01 | [6] 1.01 | [7] 1.09 | [8] 1.02 | [9] 1 | [10] 0.991 | [11] 0.988 | [12] 1.01 | [13] 1.02 | [14] 1 | [15] 1.06 | [16] 1.01 | [17] 1.03 | [18] 1 | [19] 1 | [20] 1.06 | [21] 0.995 | [22] 1.05 | [23] 0.993 | [24] 1.03 | [37] 1.06 | [25] 1.02 | [26] 1.06 | [27] 1.04 | [28] 1.01

COc1cc([N+](=O)[O-])ccc1N1CCCC1
inactive: [2] 0.941 | [4] 0.898 | [5] 0.912 | [8] 0.979 | [10] 0.951 | [11] 0.933 | [19] 0.928 | [36] 0.931 | [25] 0.946
active: [1] 0.898 | [3] 0.882 | [6] 0.882 | [7] 0.302 | [9] 0.902 | [13] 0.554 | [14] 0.929 | [15] 0.605 | [16] 0.661 | [17] 0.865 | [18] 0.934 | [20] 0.445 | [21] 0.913 | [22] 0.775 | [23] 0.916 | [24] 0.862 | [37] 0.522 | [26] 0.858 | [27] 0.512 | [28] 0.867
